Laboratory results from paper PMC5540273 (PLoS ONE, 2017).

Columns and labels:
Conditions in all cases: concentration: 1 μM, replicates: in singlicate; n = 1
[1] = system: EPHA7
[2] = system: EPHA8
[3] = system: EPHB1
[4] = system: EPHB2
[5] = system: EPHB3
[6] = system: EPHB4
[7] = system: EPHB6
[8] = system: ERBB2
[9] = system: ERBB3
[10] = system: ERBB4
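Note: KINOMEscan kinase panel screen.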

| SMILES | %Inh [1] | %Inh [2] | %Inh [3] | %Inh [4] | %Inh [5] | %Inh [6] | %Inh [7] | %Inh [8] | %Inh [9] | %Inh [10] |
| --- | --- | --- | --- | --- | --- | --- | --- | --- | --- | --- |
| CCS(=O)(=O)c1ccc(OC)c(Nc2nccc(-c3c(-c4cccc(NC(=O)c5c(F)cccc5F)c4)nn4ncccc34)n2)c1 [GSK326180] | 5% | 24% | 15% | 12% | 100% | 12% | 16% | 99.3% | 0% | 100% |
| COc1ccc(Nc2nccc(NCCNC(=O)c3cc4ccccc4s3)n2)cc1 [GSK1379896] | 0% | 3% | 16% | 0% | 5% | 0% | 0% | 4% | 0% | 0% |
| NCCCC(NC(=O)c1cc(Br)c(-c2ccnc3[nH]ccc23)s1)c1ccccc1.O=C(O)C(F)(F)F.O=C(O)C(F)(F)F (centres unmarked) [GSK1287544] | 8% | 7% | 30% | 0% | 0% | 15% | 0% | 0% | 0% | 15% |
| Cn1cc(-c2ccc3c(c2)CCN3C(=O)Cc2cccc(Cl)c2)c2c(N)ncnc21 [GSK2606590] | 13% | 34% | 15% | 0% | 9% | 8% | 86% | 5% | 0% | 0% |
| Cl.Cl.NCC(C(=O)Nc1cc(Br)c(-c2ccnc3[nH]ccc23)s1)c1ccccc1 (centres unmarked) [GSK1269851] | 0% | 13% | 0% | 0% | 27% | 42% | 1% | 5% | 0% | 52% |
| COc1ccc(CNC(=O)NC2CCN(c3ccnc(Nc4ccc(F)cc4)n3)CC2)cc1 [GSK1379788] | 0% | 0% | 1% | 0% | 0% | 7% | 38% | 34% | 10% | 25% |
| FC(F)(F)c1ccc(/C=C/c2cncnc2Nc2ccc3[nH]c(Cc4ccccc4)nc3c2)cc1 [GW709199] | 0% | 1% | 9% | 7% | 5% | 37% | 0% | 69% | 69% | 72% |
| Clc1ccc(-c2nn3ncccc3c2-c2ccnc(Nc3ccc4c(c3)OCCO4)n2)cc1 [GW829116] | 35% | 3% | 18% | 13% | 7% | 0% | 65% | 32% | 8% | 84% |
| Cc1ccc(C(=O)Nc2ccc(Nc3ccnc4cc(-c5nccs5)ccc34)cc2O)cc1.Cl [GW494702] | 0% | 0% | 11% | 21% | 20% | 12% | 50% | 42% | 21% | 10% |
| COc1cccc(NC(=O)NC2CCN(c3ccnc(Nc4cc(OC)c(OC)c(OC)c4)n3)C2)c1 (centres unmarked) [GSK1379763] | 6% | 4% | 11% | 8% | 0% | 7% | 94.3% | 0% | 0% | 30% |
| CN(c1ccc(NC(=O)Nc2cc(C(F)(F)F)ccc2F)cc1)c1ccnc(Nc2ccc(S(N)(=O)=O)cc2)n1 [GW809893] | 97.9% | 99.9% | 97.5% | 95.7% | 50% | 95% | 98.8% | 0% | 35% | 0% |
| CN(C)S(=O)(=O)c1cc(-c2ccc3nccc(-c4cccc(S(N)(=O)=O)c4)c3c2)cnc1N [GSK1669921] | 15% | 27% | 31% | 0% | 11% | 16% | 25% | 15% | 0% | 0% |
| COc1cc2c(cc1OCCN1CCNCC1)ncc1c3ccc(C#N)cc3[nH]c21 | 0% | 0% | 0% | 2% | 0% | 0% | 55% | 4% | 0% | 28% |
| Cc1ccc(S(=O)(=O)Nc2ccc(Nc3nccc(Nc4cccc5[nH]ncc45)n3)cc2)cc1 [GSK581271] | 12% | 30% | 29% | 0% | 3% | 26% | 31% | 14% | 0% | 39% |
| Fc1ccc(-c2ncn(C3CCNCC3)c2-c2ccnc(Oc3ccc(-c4ccccc4)cc3)n2)cc1 [SB-245391] | 3% | 8% | 10% | 6% | 16% | 17% | 15% | 62% | 33% | 6% |
| CN1CCN(CCCNc2nccc(-c3c(-c4ccc(F)cc4)nn4cc(C(F)(F)F)ccc34)n2)CC1 [GW621581] | 0% | 15% | 13% | 0% | 0% | 9% | 26% | 0% | 0% | 0% |

| SMILES | %Inh [1] | %Inh [2] | %Inh [3] | %Inh [4] | %Inh [5] | %Inh [6] | %Inh [7] | %Inh [8] | %Inh [9] | %Inh [10] |
| --- | --- | --- | --- | --- | --- | --- | --- | --- | --- | --- |
| C[C@@H](Oc1cc(-n2cnc3cc(-c4ccnc(NCCS(C)(=O)=O)c4)ccc32)sc1C(N)=O)c1ccccc1Cl [GSK907232] | 6% | 23% | 19% | 0% | 10% | 3% | 60% | 0% | 0% | 0% |
| O=c1[nH]cc(-c2ccc(N3CCOCC3)cc2)c2sc(-c3cn[nH]c3)cc12 [GSK2276055] | 9% | 12% | 6% | 0% | 0% | 2% | 31% | 3% | 0% | 24% |
| O=C(Nc1cccc(-c2nn3ccccc3c2-c2ccnc(Nc3cccc(F)c3)n2)c1)c1c(F)ccc(F)c1Cl [GSK357952] | 11% | 19% | 6% | 0% | 4% | 8% | 48% | 82% | 0% | 76% |
| Cn1cc(-c2ccc3c(c2)CCN3C(=O)Cc2cccc(F)c2)c2c(N)ncnc21 [GSK2603358] | 7% | 11% | 0% | 0% | 13% | 16% | 98.7% | 40% | 0% | 12% |
| Cl.c1ccc(-c2ccc3c(Nc4ccc5[nH]ncc5c4)ccnc3c2)nc1 [GW440137] | 0% | 16% | 13% | 0% | 0% | 6% | 46% | 34% | 35% | 31% |
| COc1ccc(-c2coc3ccc(-c4nnc(SCc5ccc(OC)c(C(F)(F)F)c5)o4)cc23)cc1 | 19% | 14% | 26% | 24% | 20% | 0% | 16% | 19% | 28% | 21% |
| c1ccc(-c2n[nH]cc2Nc2ccnc3ccccc23)nc1 [GW694077] | 11% | 21% | 18% | 0% | 1% | 0% | 0% | 0% | 4% | 0% |
| CCn1c(-c2nonc2N)nc2c(C#CC(C)(C)O)ncc(OCCCCN)c21.O=C(O)C(F)(F)F.O=C(O)C(F)(F)F [GSK507274] | 0% | 3% | 0% | 0% | 27% | 29% | 6% | 5% | 0% | 41% |
| COc1cc(Nc2ncc3c(C)nc(-c4cc5ccccc5[nH]4)n3n2)cc(OC)c1OC [GW869516] | 0% | 4% | 58% | 36% | 0% | 47% | 0% | 14% | 26% | 34% |
| COc1cccc(C(=O)Nc2cccc(Oc3ccc4nc(NC(=O)C5CC5)cn4n3)c2)c1 | 5% | 98.4% | 87% | 94.5% | 0% | 85% | 98.5% | 4% | 10% | 6% |
| Nc1n[nH]c2cnc(-c3ccccc3)cc12 [SB-642124] | 65% | 51% | 19% | 40% | 16% | 18% | 0% | 0% | 0% | 24% |
| CC(C)(C)c1ccc2nccc(Nc3cccc(O)c3)c2c1 [GW856795] | 0% | 56% | 22% | 17% | 57% | 37% | 3% | 88% | 44% | 37% |
| COc1cc(Nc2nccc(N3CCC(NC(=O)c4cc5ccccc5s4)C3)n2)cc(OC)c1OC (centres unmarked) [GSK1379760] | 4% | 17% | 6% | 26% | 5% | 15% | 61% | 6% | 12% | 0% |
| CCCCc1nn2ncccc2c1-c1ccnc(Nc2ccc(N3CCN(C)CC3)cc2)n1 [GW684941] | 0% | 73% | 65% | 26% | 18% | 62% | 97.7% | 69% | 72% | 66% |
| Nc1ncc(-c2ccc3nccc(-c4ccncc4)c3c2)cc1S(=O)(=O)N1CCOCC1 [GSK1627798] | 4% | 15% | 1% | 0% | 3% | 3% | 36% | 0% | 0% | 0% |
| CCc1ccc(-c2ccc3c(c2)-c2c(cnn2C)S(=O)(=O)N3C)cc1 | 0% | 0% | 0% | 0% | 0% | 1% | 25% | 0% | 0% | 4% |
